Data from ChEMBL document CHEMBL3433997, “St. Jude Leishmania screening dataset” (2016).

The compounds below were run against Solute carrier family 2, facilitated glucose transporter member 1 (Homo sapiens) (UniProt P11166) (assay: ST_JUDE_LEISH: Cytotoxicity at 2uM final concentration against transgenic Leishmania Mexicana promastigotes LmGLUT1 that are glucose transport deficient and complemented with the human glucose transporter GLUT1. Activity is measured by DNA content using SYBR green in vitro).
Solute carrier family 2, facilitated glucose transporter member 1 (Homo sapiens), sequence (P11166 whole entry): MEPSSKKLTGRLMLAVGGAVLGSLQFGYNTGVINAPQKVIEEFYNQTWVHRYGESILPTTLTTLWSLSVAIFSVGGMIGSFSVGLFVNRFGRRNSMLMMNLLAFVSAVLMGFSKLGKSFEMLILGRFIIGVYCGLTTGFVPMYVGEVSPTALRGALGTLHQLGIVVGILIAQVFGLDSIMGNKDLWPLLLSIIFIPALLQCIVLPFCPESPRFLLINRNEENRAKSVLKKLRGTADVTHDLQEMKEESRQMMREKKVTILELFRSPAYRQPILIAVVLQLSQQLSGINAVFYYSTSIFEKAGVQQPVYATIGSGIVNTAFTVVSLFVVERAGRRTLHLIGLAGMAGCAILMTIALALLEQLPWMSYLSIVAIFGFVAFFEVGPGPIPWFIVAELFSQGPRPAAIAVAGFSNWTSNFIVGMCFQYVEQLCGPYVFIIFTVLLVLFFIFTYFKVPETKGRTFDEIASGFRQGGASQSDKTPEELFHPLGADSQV
Format: functional

Structure (SMILES)	inhibition
COc1ccc(NC(=O)[C@H](CC(C)C)Nc2ccnc(NCCc3ccc(F)cc3)n2)cc1	1.22%
FC(F)(F)c1cccc(CNCC2CCN(CC3CCCCC3)CC2)c1	-0.93%
Cc1cccc(CN2CCCN(Cc3ccc(C(=O)Nc4ccc(C)c(F)c4)cc3)CC2)c1	1.23%
N=C(NCCc1ccc(Cl)c(Cl)c1)c1ccc2ccccc2c1	3.61%
O=c1cc(NCCCNCc2ccc(Cl)c(Cl)c2)[nH]c2ccc(C(F)(F)F)cc12	2.13%
Cc1cccc(CCNC(=O)c2cc(Br)cc(N3CCN(c4ccncc4)CC3)c2)c1	0.72%
Cc1ccc(CN2CCCN(Cc3ccc(C(=O)Nc4ccc(Cl)cc4)cc3)CC2)s1	2.49%
O=C(/C=C/c1ccc(Cl)c(Cl)c1)NCCCCCN1CCC(NC(=O)Nc2cc(Cl)ccc2Cl)CC1	9.69%
Cc1ccc(NC(=N)Nc2ncccc2OCc2c(F)cccc2Cl)cc1	7.2%
O=C(Cc1ccc(Cl)cc1)Nc1cc(Cl)ccc1Cn1cnc(N2CCNCC2)cc1=O	3.22%
CN(CC(=O)Nc1ccc(F)cc1)C(=O)c1ccc(-c2ccc(F)cc2)o1	5.1%
CCn1ncc2c(NC3CCOCC3)c(CNC(=O)c3ccnn3C)c(C)nc21	3.11%
COc1ccc(N(C)Cc2cnc3nc(N)nc(N)c3n2)cc1	1.5%
N#Cc1ccc2c(c1)CCN(CCC1CCC(NC(=O)/C=C/c3c[nH]c4c(Br)cccc34)CC1)CC2 (centres undefined)	16.5%
COCCOc1cccc(CN2CCC(c3cc4nc(C)cc(C(F)(F)F)n4n3)C2)c1 (centres undefined)	-2.12%
COc1c(C2CCN(CCCCNC(=O)c3ccc(-c4ccc(NC(=O)C(F)(F)F)cc4)cc3)CC2)ccc2c1CCCC2	1.22%
O=C1C(=Cc2c(O)ccc3ccccc23)SC(=NCc2ccccc2)N1Cc1ccccc1	3.93%
CCCCCCCN(CCCCCCC)CCCC(=O)Nc1ccnc2ccc(OC)cc12	1.2%
Cc1c(C)c2c(c(C)c1O)CCC(C)(CCC(=O)O)O2 (centres undefined)	0.86%
Cc1[nH]c(C)c([N+](=O)[O-])c(=O)c1-c1ccc(Oc2ccc(OC(F)(F)F)cc2)cc1	0.69%

Structure (SMILES)	inhibition
COc1ccc(C(=O)CCc2ccc(O)cc2)cc1	1.26%
COc1cc(-n2c(CN3CCCC3)nc3cc(-c4ccc(Cl)cc4)sc3c2=O)ccc1OCCN1CCCC1	2.99%
Cc1cc(NC2CCCC2)nc(Nc2ccccc2F)n1	11.8%
CC1(C)CN2CCCC2c2cc(NC(=O)/C=C/c3ccccc3Cl)ccc21 (centres undefined)	3.26%
O=C(Nc1cccc(CN2CCCN(Cc3ccsc3)CC2)c1)c1cc2ccccc2s1	1.11%
CCCN1CCN(CCCCNc2c3ccccc3nc3ccccc23)CC1	51.5%
CC1(C)NC(N)=NC(=N)N1OCCCO	-0.7%
Cc1c(F)cc(C(=O)NC2CC2)cc1-c1ccc2c(cnn2S(=O)(=O)c2cccs2)c1	2.62%
COc1ccc(C(=O)O)cc1OCc1ccccc1	0.41%
COc1cc2c(cc1OC)C(C(=O)Nc1cc(OC)c(OC)c(OC)c1)C(c1ccc(SC)cc1)N(C)C2=O (centres undefined)	1.51%
Cc1ccc(F)cc1S(=O)(=O)Nc1ccc(CCN2CCC(N3CCCCC3)CC2)cc1	0.5%
Nc1nc(N)c2c(ccc3c2ccn3Cc2ccc3c(c2)OCO3)n1	97.8%
COc1ccc2nccc([C@@H](O)CN3CCC(NC(=O)CCC(=O)c4cc(C(C)(C)C)ccc4OC)CC3)c2c1	5.04%
CCCCCCCN1CCC(CCNc2ccnc3ccc(OC)cc23)CC1	0.51%
COc1ccc2nccc([C@@H](O)CN3CCC(NC(=O)c4ccc(Cl)c(OC)c4)CC3)c2c1	4.62%
O=C(/C=C/c1ccc(Cl)c(Cl)c1)NCCCCCN1CCCN(C(=O)Nc2cccc(Cl)c2)CC1	0.54%
O=C(Cc1n[nH]c(=O)c2ccccc12)Nc1cccc(C(=O)Nc2cccc(C(F)(F)F)c2)c1	3.52%
Cc1ccc(CN2CCCN(Cc3cccc(NC(=O)c4ccc(-c5ccccc5)cc4)c3)CC2)cc1C	3.45%
COc1ccc2nc(C)cc(N/N=C/c3ccc([N+](=O)[O-])o3)c2c1	3.7%
